A selection: hits, their analogues and other compounds. The true share with any hit is near 8.8%.
HPGD inh: HPGD (human) dehydrogenase inhibition; P15428; purified HPGD, NADH fluorescence kinetic, PGE2 substrate; Potency, µM, inactives show top-dose activity change, negative = inhibition, hits mostly inhibitors; 150,000 compounds, 4.3% hits; active means well fitted inhibition curve with a large enough effect, not every such curve was filed as active; inconclusive means small, poorly fitted or top-dose-only effect, or another doubt; inactive means no such curve, though single readings can be large or run the other way; further: on the % scale 0 is the no-effect control and ±100 the full control effect
Target sequence (P15428 whole entry, looked up): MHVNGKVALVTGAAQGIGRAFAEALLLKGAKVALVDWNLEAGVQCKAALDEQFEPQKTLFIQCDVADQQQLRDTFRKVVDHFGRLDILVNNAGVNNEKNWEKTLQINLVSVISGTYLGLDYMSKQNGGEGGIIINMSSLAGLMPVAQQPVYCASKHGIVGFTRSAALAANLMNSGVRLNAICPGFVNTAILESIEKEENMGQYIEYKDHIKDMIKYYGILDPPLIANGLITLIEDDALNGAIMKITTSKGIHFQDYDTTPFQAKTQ
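20 nM HPGD preincubated 15 min at room temperature with compound in 50 mM Tris-HCl pH 8, 0.01% Tween 20. Started with 1 mM NAD+ and 30 uM prostaglandin E2; NADH fluorescence (360/450 nm) read 5 times over 30-s intervals, last minus first.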
Lamin A splicing: changes lamin A minigene splicing in HeLa cells; HeLa LMNA splicing GFP/RFP minigene ratio, 48 h; Potency, µM (titrated, usually from 46.1 µM), for inactives: top-dose ratio change, negative = inhibition, most hits filed as inhibitors; 200,000 compounds, 0.01% hits; AID 1487; active means well fitted inhibition curve with a large enough effect in the signal ratio, with a control signal flat, not every such curve was filed as active; inconclusive means small, poorly fitted or top-dose-only effect, or effect the other way, or a change in a side signal; the % refers to the signal ratio; further: on the % scale 0 is the no-effect control and ±100 the full control effect
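Read-out is the ratio of GFP to DsRed2 object intensity, acquired by 488 nm laser-scanning cytometry on HeLa lamin A-EGFP minigene reporter cells. Compound incubation 48 hrs at 37 °C in Opti-MEM with 2% FBS; DMSO 0.5% final.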
HTT cytoprotect: protects HTT-Q103 PC12 cells, measured by ATP. AID 1471. PC12 HTT-Q103 induced, cytoprotection, ATP luminescence, 40 h. Potency, µM (top dose mostly 56.4 µM), without a hit: cytoprotection (ATP increase), usual class: activators. 230,000 compounds, 0.14% hits; further: % of control where 0% means no effect; nearly all actives have a fitted effect of over 45% in size
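Readout: ATPlite luminescence (ATP level). Model: stable PC12, inducible Htt exon1 Q103-GFP. Inducer: tebufenozide, 100 nM final. Compounds: dose series. No G418 in medium.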
HTT aggregate: mutant huntingtin aggregation inhibition. AID 1688. PC12 HttQ103-GFP aggregates, Acumen cytometry, 40 h. Potency, µM (highest dose often 46.1 µM), for the others: at the top dose activity change, negative = inhibition, actives largely listed as inhibitors. 220,000 compounds, 1.1% hits; further: on the % scale 0 is the no-effect control and ±100 the full control effect; nearly all actives have a fitted effect of over 60% in size
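Inducible Q103 Huntingtin exon 1–GFP PC12 line, 1500 cells/well in phenol red free DMEM with 5% equine and 5% calf serum. Tebufenozide 100 nM induced expression; compounds titrated; aggregates quantified by cytometry.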
ALDH1A1 inh: blocks purified human ALDH1A1 activity. Potency, µM (top dose mostly 75.3 µM), for inactives: at the top dose activity, negative = inhibition, hits mostly inhibitors. P00352. 220,000 compounds, 7.3% hits. AID 1030. Purified ALDH1A1, NADH fluorescence, propionaldehyde substrate; active means well fitted inhibition curve with a large enough effect, not every such curve was filed as active; inconclusive means small, poorly fitted or top-dose-only effect, or another doubt; inactive means no such curve, though single readings can be large or run the other way;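 further: plate controls were no enzyme wells and a reference inhibitor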
The depositor's hits bear a star; u = inconclusive; x = no result given; [ ] = dose if it differs, or a comment. Unless noted, the call rests on the fitted dose curve; in most records, active means well fitted curve in the direction sought with a large enough effect; inconclusive means small, poorly fitted or top-dose-only effect, or another doubt; inactive means no such curve, though single readings can be large; an effect the other way counts as inactive or inconclusive. Potency means the concentration at half of the fitted maximal effect.

SMILES	HPGD inh	Lamin A splicing	HTT cytoprotect	HTT aggregate	ALDH1A1 inh
CCN(CC)C(=O)C1CCCN(c2ccc([N+](=O)[O-])cc2/C=N/NC(=O)c2ccccc2)C1 (stereo not given)	-11%	1%	3%[10 µM]	u	28µM*
COc1ccc(-c2csc(/C(C#N)=C(\O)CSc3nccn3C)n2)cc1OC	25µM*	-2%	-32%	u	8.9µM*
CC1CCCN(C(c2cccs2)c2nnnn2Cc2ccccc2)C1 (stereo not given)	-18%	14%	-15%	2%[9.22 µM]	3.2µM*
COc1ccc2c(c1)nc(SCC(=O)c1ccc(Br)s1)n2C	u	-2%	u	3%	28µM*
COCCCNc1oc(COc2ccc(Cl)cc2Cl)nc1C#N	28µM*	0%	-29%	15%	0%
CC(OC(=O)c1ccco1)C(=O)NC1CCCCC1 (stereo not given)	14µM*	-5%	-2%	11%[9.22 µM]	3%
Fc1ccc(-c2nnc(SCc3cccnc3)o2)cc1	x	4%[46 µM]	-10%[10 µM]	-9%[9.22 µM]	-2%
Cc1noc(C)c1COC(=O)c1ccc2c(c1)S(=O)(=O)c1ccccc1C2=O	28µM*	1%	-36%	4%	13µM*
CSc1cccc(Nc2cc(C(=O)NCCCN(C)c3ccccc3)c3ccccc3n2)c1	x	7%[46 µM]	x	x	x
O=C1/C(=C\c2ccco2)CCC/C1=C\c1ccco1	-17%	-17%	-7%[10 µM]	3%	5.6µM*
COc1ccc2nc(C)cc(Sc3nc4ccccc4s3)c2c1	x	x	u	37%[9.22 µM]	x
Cc1ccc(/C=c2\sc3nc(-c4ccco4)nn3c2=O)o1	18µM*	-3%	5%[10 µM]	19%	3.5µM*
CCn1c(N)c(C(=O)NCC2CCCO2)sc1=S (stereo not given)	6.3µM*	7%	-31%	18%	8.9µM*
Cc1ccc(NC(=O)CN2C(=O)S/C(=C/c3ccc(-c4cc(C(=O)O)ccc4C)o3)C2=O)cc1C	32µM*	-2%	-6%	13%	u
CCOCCc1nn2c(=O)cc(COC(=O)c3cccc(C)c3)nc2s1	x	-5%[46 µM]	x	x	x
COc1cc2ncc3c(-c4ccc(C)cc4)nn(-c4ccc(F)cc4F)c3c2cc1OC	x	3%[46 µM]	x	x	x
O=C(CSc1ncnc2c1oc1ccccc12)c1cccs1	-26%	12%	-13%[0.074 µM]	4%	10%
Cc1nn(CC(=O)NCCc2ccccc2)c(=O)c2nn(-c3ccccc3)c(C)c12	x	4%[46 µM]	x	x	x
CCOC(=O)N1CCC(n2c(SCC(=O)NCc3ccccc3)nc3ccccc3c2=O)CC1	3%	1%	-8%	-19%	-9%
c1ccc(CN2CCC(Nc3ncnc4sccc34)CC2)cc1	x	x	-33%	10µM*	-9%
CCc1nn2c(=O)cc(COC(=O)c3cccc(NC(=O)CCc4ccccc4)c3)nc2s1	x	1%[46 µM]	x	x	x
COc1cc2c(cc1OC)C(c1ccc(-c3ccccc3Cl)o1)=NCC2	-21%	u	-40%	u	3%
CC(C)(C)NC(=O)C(c1ccncc1)N(C(=O)Cn1nnc(-c2ccc(F)cc2)n1)c1ccccc1 (stereo not given)	x	x	10%[10 µM]	4%[9.22 µM]	3.2µM*
OCC1OC(c2ccc3c(c2)OCO3)C=CC1Oc1ccc(C2CCCC2)cc1 (stereo not given)	x	x	-58%[10 µM]	x	-5%[13.5 µM]
COc1ccc(O[C@H]2C=C[C@@H](c3ccccc3)O[C@H]2CO/N=C2/c3cc(OC)ccc3O[C@@H](c3cccc(OC)c3)[C@H]2O)cc1	x	x	-2%[10 µM]	x	5%[13.5 µM]
SMILES	HPGD inh	Lamin A splicing	HTT cytoprotect	HTT aggregate	ALDH1A1 inh
CCC(CC)C(=O)Nc1nnc(SCc2cc(=O)n3cccc(C)c3n2)s1	x	1%[46 µM]	x	x	x
ClC1(Cl)CC1Cn1c(C2CC2)nc2ccccc21 (stereo not given)	x	-1%[46 µM]	u	13%[9.22 µM]	10µM*
c1ccc(-c2nnc(CN3CCCc4ccccc43)o2)cc1	u	-4%	-11%	0%	8.9µM*
COc1cccc(N2CCN(CC(=O)c3c[nH]c4ccc(OC)cc34)CC2C)c1 (stereo not given)	u	3%	-18%[0.074 µM]	35µM*	u
CC(C)[C@H](Nc1ccc(S(=O)(=O)N2CCOCC2)cc1[N+](=O)[O-])C(=O)OCC(N)=O	-2%	2%	2%[10 µM]	9%	18µM*
CCn1c(SCC(=O)N/N=C/C(C)=C\c2ccco2)nnc1-c1ccccc1	-16%	-2%	13%[10 µM]	5%	u
Cc1oc(CC(C)C)cc1C(=O)NCCCC(=O)O	x	0%[46 µM]	5.6µM*	u	-4%
Cc1ccc(CCNS(=O)(=O)c2ccc3c(c2)CC(C)N3C(=O)C2CCC2)cc1 (stereo not given)	x	8%[46 µM]	x	x	x
COC(=O)n1c(=S)oc2cc(Cl)ccc21	22µM*	7%	-32%	-2%	14µM*
COc1ccc(CCNc2cc(N3CCN(C(=O)c4ccccc4F)CC3)ccc2[N+](=O)[O-])cc1OC	-23%	9%	-43%	4µM*	2.5µM*
COC(=O)CN1C(=O)C(O)(CC(=O)c2cccc(Br)c2)c2ccccc21 (stereo not given)	-4%	-6%	-14%	-4%	0.56µM*
CC1=C(\C=C/C(C)=C/C=C\C(C)=C\CO)C(C)(C)CCC1	x	x	14%	x	x
O=C(Nc1ccc2c(c1)OCCO2)c1ccc(S(=O)(=O)N2CCCCC2)cc1	-14%	u	-1%[10 µM]	u	25µM*
Cc1ccc(NC(=O)Cn2c(O)c(N=NC(=O)c3cc([N+](=O)[O-])ccc3O)c3ccccc32)cc1	x	x	-81%[10 µM]	u	x
CS(=O)(=O)N1CCN=C1SCc1ccc([N+](=O)[O-])cc1	x	10%[9.22 µM]	u	-18%	u
COc1cccc(-c2nc(NC3CC3)c3ccccc3n2)c1	x	u	-50%	x	u
CCN1C(=O)[C@H]2[C@H]3[C@H](O)[C@H](O)C/C(=N/OC[C@@H]4O[C@H](c5ccccc5)C=C[C@@H]4Oc4ccc(OC)cc4)[C@@H]3CC[C@@H]2C1=O	x	x	-43%[10 µM]	x	u
NNC(=O)c1ncoc1-c1ccc(Cl)cc1	x	x	6%[10 µM]	0%[9.22 µM]	x
COc1cccc(C(=O)C(C#N)=C(SC)SC)c1	x	x	-34%[10 µM]	4%[9.22 µM]	7.1µM*
Cc1cc(C)c(/C=C/c2onc(C)c2S(=O)(=O)N2CCC(C(=O)NCC(C)c3ccccc3)CC2)c(C)c1 (stereo not given)	x	-10%[46 µM]	x	x	x
Cc1ccc(S(=O)(=O)CC#CCOC(=O)c2ccc([N+](=O)[O-])cc2)cc1	13µM*	u	-11%	23%	1.1µM*
Cc1ccc(S(=O)(=O)NCCCNc2ccc([N+](=O)[O-])cc2)cc1	x	2%[46 µM]	4%[10 µM]	4%[9.22 µM]	14µM*
CC(=O)[C@H](C(=N)C#N)C(=O)Nc1ccccc1	-11%	x	-6%[10 µM]	x	5%[13.5 µM]
Cc1ccc(N(CC(=O)NCCSCc2ccco2)S(C)(=O)=O)cc1	-9%	-1%	-14%	25%	8.9µM*

Source: PubChem BioAssay
